Here are results for 54 compounds from ChEMBL document CHEMBL4513216, “Probing the Open Global Health Chemical Diversity Library for Multistage-Active Starting Points for Next-Generation Antimalarials” (ACS Infect Dis, 2020).

Out of some 65,000 compounds screened, about 2,100 (3.2%) showed an effect of 50% or more. The median lay at about -52%. Shown is part of a subset that was picked to be rich in strong results.

The experiment concerns Plasmodium falciparum. In words: Screen against P. falciparum Asexual Blood Stage (ABS), at 5uM. Type of experiment: functional, Dd2. The settings on record: tested at 5 uM.
In the case of `CC[C@H](C)[C@H](NC(=O)c1ccc(-n2cnnn2)cc1)C(=O)OC`, the INHIBITION was -18.7%. As for `COc1cc(C(=O)Nc2nc(C)no2)ccc1OC(F)F`, the figure is -35.8%; as for `Fc1ccc(CN2CCC3(CCN(Cc4nccs4)CC3)C2)cc1`, 57.9%; as for `Cc1nn(C)c2c(NC3CCCC3)nc(C3CC3)nc12`, -18.7%.

As for `CCOC(=O)C1CCN(C(=O)CN2CCCC2c2cc(C)no2)CC1` (centres undefined), the INHIBITION is listed as -126%. The result for `CN(C)c1ccc(-c2cc(C(=O)O)cc(S(=O)(=O)NC3CC3)c2)cc1` reads 57.2%; that for `Cc1ncc(CN(C)CC(O)c2ccc(Br)cc2)s1` (centres undefined), 22.6%. As for `COCCNC(=O)CN(C)C(C)c1nc(C)no1` (centres undefined), the INHIBITION is listed as -63.5%. As for `CCC[C@@H]1CN(C(=O)c2conc2-c2ccccc2)C[C@H]1N(C)C`, the figure is 52.8%. Regarding `CN(C)C[C@@H]1CN(Cc2ccccc2C#N)C[C@@H]1CO`, the INHIBITION is on record as -47.7%. As for `COC(=O)c1ccc(CNC(C)(C)c2ccccc2OC)o1`, the figure is 1.74%.

On to `Cc1noc(C)c1CCC(=O)N1CCCN(Cc2cccs2)CC1`, for which the INHIBITION is -63%. For the compound `Cc1cc(-c2cnc(N3CCN(C)CC3)nc2C(C)C)on1`, the INHIBITION was 52.5%. As to `CCC[C@H]1CN(S(=O)(=O)c2ccc(-c3c(C)noc3C)s2)C[C@@H]1N`, the INHIBITION was 72.8%. Regarding `Cc1ccc(CN(CCCn2ccnc2)Cc2cc(F)ccc2F)s1`, the INHIBITION is recorded as 68.8%. In the case of `COc1ccc(CN(Cc2cncn2C)CC2CCCO2)c(OC)c1` (centres undefined), the INHIBITION is given as -22.7%.

Consider `COc1ccc(CNC(C)c2cccc(Br)c2)c(OC)c1OC` (centres undefined), for which the INHIBITION is 67.1%. Consider `CO[C@H]1C[C@@H](O)C12CCN(C(=O)CCCOc1ccccc1)CC2`, for which the INHIBITION is recorded as -224%.

`O=C(c1ccc[nH]1)N1C[C@@H]2CC[C@H]1CN(C1Cc3ccccc3C1)C2`: the INHIBITION was -60.5%. For `CCO[C@H]1CO[C@@]2(CCCN(Cc3scnc3C)C2)C1`, the INHIBITION was -22.6%. In the case of `Cc1ccc(-c2cc(C(F)(F)F)nc(N3CCOCC3)n2)s1`, the INHIBITION is -17.2%. The result for `CC(C)[C@@H](N)C(=O)NCc1cccnc1N1CCc2ccccc2C1` reads 29%; that for `Cn1cnc2c1C(COCC1CC1)CN(Cc1ccc3c(c1)OCO3)C2` (centres undefined), 41.1%; that for `CN(C)C(CNS(=O)(=O)c1cc(F)ccc1F)c1cccn1C` (centres undefined), 54.6%.

For `Nc1nc(NCCO)cc(N2CCc3c([nH]c4ccccc34)C2)n1`, the INHIBITION is on record as 61.3%. As for `O=C(C1CCC2(CCN(c3nncs3)CC2)CO1)N1CCCC1` (centres undefined), the figure is 13.3%; as for `CC(=O)N1CCCC1c1cccc(Cc2ccccc2F)n1` (centres undefined), -89.4%; as for `c1ncn(Cc2nnc(C3CCN(CC4CC4)CC3)n2C2CC2)n1`, -88.1%. As for `Cc1cc(-c2nn(C)c(Cl)c2CN2CCOCC(O)C2)no1` (centres undefined), the INHIBITION is on record as -22.3%. In the case of `CC1CCN(S(=O)(=O)c2cccn(CC(=O)NC(C)(C)C)c2=O)CC1`, the INHIBITION was -129%. The result for `COCCNCc1cc2c(C)cc(C)cc2n2c(=O)n(C)nc12` reads -43%. Take `CC(O)CCN(C)S(=O)(=O)Cc1ccc(Br)cc1` (centres undefined): the INHIBITION is -23.8%.

Regarding `CSCCc1ccc(NC(=O)NCc2ccnc(N(C)C)c2)cc1`, the INHIBITION is reported as -46.2%. As for `Cn1cnnc1C1CCCN(C(=O)NCCn2ccnc2)C1` (centres undefined), the figure is -164%; as for `COc1cccc(CCC2CCCN(Cc3ncc[nH]3)C2)c1` (centres undefined), 22%.

Consider `CN1CCc2nc(C3CCCCN3Cc3ccccc3Cl)ncc2C1` (centres undefined), for which the INHIBITION is -32.4%. The result for `O=C(NCC(O)c1ccc(Cl)c(F)c1)NC1CC=CC1` (centres undefined) reads -14.7%; that for `COc1c(CNC2CCCc3ccccc32)c(C)nn1C` (centres undefined), 3.18%. The result for `Cc1cc(C(=O)NCc2ccnc(N3CCN(C)CC3)c2)sc1C` reads -5.05%; that for `COc1ccc2c(c1)OCC(CNc1cc(N)nc(SC)n1)C2` (centres undefined), -50.7%. For the compound `CN1CCC(N(C)C[C@H]2CC[C@@H](Cc3cccc(CO)c3)O2)CC1`, the INHIBITION came to -125%. As for `COCCN(Cc1cnn(C)c1)C(=O)C1CCCN(C2CCOCC2)C1` (centres undefined), the figure is -15.9%; as for `c1cncc(-c2ccc3c(c2)CCC32CCN(Cc3nccs3)CC2)c1`, 49.1%. Regarding `Cc1cc(-c2cccc3c2CCNC3)cnc1-n1cnnc1`, the INHIBITION is -24.9%. Regarding `Cc1ccc(CNCC2CCCN2c2cccnn2)s1` (centres undefined), the INHIBITION is given as 46.6%. The result for `N[C@@H]1c2ccccc2C2(CCN(c3ccc(C(F)(F)F)cn3)CC2)[C@H]1O` reads -38.4%.

For `O=C(NCCCSc1ccc(F)cc1)C1CCc2cn[nH]c2C1` (centres undefined), the INHIBITION is given as -54.6%. Regarding `O=C1N[C@@H]2CCN(C(=O)C3CC3)[C@@H]2C(=O)N1c1ccc(F)cc1`, the INHIBITION stood at -99.9%. Turning to `COc1ccc(C2=Nn3c(CCCN)nnc3-c3ccccc3C2)cc1`, the INHIBITION was determined as -100%.

On to `CC(C)(C)n1ncc2c1CCCC2NCc1ccc2c(c1)CCO2` (centres undefined), for which the INHIBITION is on record as -0.776%. On to `COCC1CC2(CCN(Cc3ccoc3)CC2)CN1Cc1ccccn1` (centres undefined), for which the INHIBITION amounted to 57.2%. On to `O=C(CN1C[C@@H]2CC[C@H]1CN(Cc1ccccn1)C2)NCc1cccs1`, for which the INHIBITION came to 68.4%. For the compound `CN1CCCC[C@@H]2[C@H]1[C@@H](c1ccccc1)CCN2C(=O)c1ccccc1`, the INHIBITION is -15.8%. Regarding `CN(Cc1ccco1)C[C@H]1OC[C@@H]2CCN(Cc3cccnc3)C[C@@H]21`, the INHIBITION is -38.5%.
